# Screening data as filed in PubChem.
# This is a sample that favours compounds with a hit; in the whole collection about 4.7% have one here.
# D1 PAM – human D1 dopamine receptor positive modulation | P21728 | potentiation, % at 10 µM | HEK293 TREx D1 cells, calcium flux, dopamine EC20 potentiation | 0.036% of 360,000 active; in the data active = potentiation above about 30%; also: 0% is about no effect
# Target sequence (P21728 whole entry, looked up): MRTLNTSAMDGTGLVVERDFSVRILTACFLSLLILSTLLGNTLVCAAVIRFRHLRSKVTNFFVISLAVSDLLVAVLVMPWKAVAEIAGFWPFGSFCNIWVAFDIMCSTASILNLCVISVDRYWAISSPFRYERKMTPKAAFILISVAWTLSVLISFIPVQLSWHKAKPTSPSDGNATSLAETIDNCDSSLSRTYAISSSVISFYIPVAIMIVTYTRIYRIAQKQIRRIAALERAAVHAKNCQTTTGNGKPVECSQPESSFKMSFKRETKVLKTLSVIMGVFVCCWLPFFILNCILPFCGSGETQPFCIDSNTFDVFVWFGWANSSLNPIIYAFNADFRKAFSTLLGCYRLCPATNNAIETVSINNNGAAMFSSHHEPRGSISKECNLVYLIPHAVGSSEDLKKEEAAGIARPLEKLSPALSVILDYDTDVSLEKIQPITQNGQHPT
# TRHR ag – TRH receptor (human) agonism; P34981; TRHR cells, calcium flux fluo-8, FDSS agonist mode; activation, % at 2 µM; 0.18% of 360,000 active; AID 493084; also: 0% is about no effect
#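 Steps: seed TRHR cells overnight; add fluo-8 no-wash Ca dye, RT 30 min–1.5 h; record 10 s baseline; pin-transfer compounds; monitor fluorescence 1 cycle/s for the agonist window. Calcium increases flag candidate agonists.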
# D1 antag – antagonists of human D1 dopamine receptor | activity change, negative = inhibition, % at 10 µM | 3.2% of 360,000 active | HEK293 TREx D1 cells, calcium flux, dopamine EC80; stronger effect = lower value | AID 504652; in the data active = activity change below about -30%; also: % is scaled to controls: 0 for no effect and ±100 for the full control effect
#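 Compound effects on dopamine-evoked calcium signalling were measured in tetracycline-induced HEK293 Trex D1 cells. Dopamine at EC80 followed a 180 s compound pre-read, and fluorescence was tracked kinetically for 180 s more.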
# TRHR enhancer – allosterically enhances the human TRH receptor | AID 493056 | TRHR cells, fluo-8 calcium fluorescence, EC20 TRH enhancement | enhancement, % at 2 µM | 0.66% of 360,000 active; in the data active = enhancement above about 30%; also: 0% is about no effect
#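 Enhancer read-out: after compound pinning and an initial kinetic agonist-mode read, an EC20 of TRH (10 nM final) was injected and fluo-8 calcium signal (Ex 480/Em 530) followed at 1 s/cycle for 100 cycles in TRHR-expressing cells.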
# D1 agonist – agonists of human D1 dopamine receptor. HEK293 T-REx D1 cells, calcium flux, agonist mode. activation, % at 2 µM. 1% of 360,000 active. AID 504660; also: 0% is about no effect
#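 Tetracycline-induced HEK293 TREx D1 cells, force-coupled to calcium signalling, were dye-loaded with a no-wash calcium kit. Compound was pin-added after a 10 s baseline. Fluorescence was read kinetically at 1 cycle/s for 180 s, with calcium rises flagged as agonism.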
# * marks the source's active call; other numbers are inactive results; . = no result given; ! = not confirmed by another sample. Rule as the data show it, unless noted: active = activation above about 30%; inactive = the rest.
SMILES,D1 PAM,TRHR ag,D1 antag,TRHR enhancer,D1 agonist
CCC(=O)N1CCCc2cc(S(=O)(=O)N3CCC(C(=O)Nc4ccc(C#N)cc4)CC3)ccc21,-7,0,-59*,4,0
COc1cccc(-c2nnn(CCC(=O)O)n2)c1,-10,0,-40*,-7,0
Cc1ccc(C2=NC(c3ccc(F)cc3)=Nc3ccc(C)cc3N2)cc1,-2,1,-40*,4,1
Cc1ccc2oc(=O)n(CC(=O)OCCC(C)C)c2c1,-5,-1,-4,35*,2
COC(=O)c1cc(Nc2nc3ccccc3nc2NS(=O)(=O)c2ccc(C)cc2)ccc1Cl,-4,1,-31*,0,17
O=C1N(Cc2cccc(Cl)c2)C[C@@H]2C[C@@H](c3ccc4nonc4c3)N3CCC[C@@]123,-5,-1,-36*,-1,8
Cn1cc(SCC(=O)Nc2ccc3c(c2)OCO3)c2ccccc21,.,-1,-35*,14,10
COc1ccc(N2CCN(C(=O)C3CCN(Cc4nc(-c5ccc(Cl)cc5)oc4C)CC3)CC2)cc1,-2,0,10,5,4
Cn1cc(S(=O)(=O)N2CCCC2)cc1C(=O)Nc1ccc(C(F)(F)F)cc1,-2,-1,0,4,33*
Cc1cc(OCC(=O)NCc2cccnc2)c2c(C)c(C)c(=O)oc2c1,0,0,-6,4,2
O=C1S/C(=C/c2ccc(N3CCOCC3)o2)C(=O)N1Cc1c(F)cccc1Cl,0,28,.,-11,129*
O=C(Cn1cnc2ccccc21)N/N=C/c1ccc([N+](=O)[O-])cc1,1,0,-4,2,4
CCc1ccccc1NC(=O)Cn1c(=O)n(-c2ccc(C)cc2)c(=O)c2c1c1cc(C)ccc1n2C,-1,0,-9,9,2
Cc1ccccc1-c1nc(CS(=O)CC(=O)NC(C)CCc2ccccc2)c(C)o1 (stereo unspecified),0,-1,7,-2,5
O=C(NCCSCc1ccco1)Nc1ccc(Cl)cc1,-6,0,-30*,-7,6
O=C(C1=NN(c2ccccc2)C(=O)CC1)N1CCc2ccccc2C1,2,0,2,-2,3
Cc1nn(C)c2c1c(C(F)(F)F)cc(=O)n2CC(=O)N1CCN(c2ccccc2F)CC1,0,0,-5,6,0
Cc1ccc(C)c(N2CCN(C(=O)c3cc4c(=O)oc5ccccc5c4s3)CC2)c1,2,0,3,6,-1
Nc1c(-c2ccc(Cl)cc2)cnn1C1CCS(=O)(=O)C1 (stereo unspecified),-10,-1,-30*,-6,11
Cc1ccccc1NC(=O)CCNC(=O)Cn1ccc2ccccc2c1=O,1,0,-35*,0,3
Cc1ccc(S(=O)(=O)N(C)C)cc1NC(=O)CSc1nnc(C2CC2)n1C1CC1,4,0,-68*,7,1
CSCCCNC(=S)N1CCN(c2ccc(C(C)=O)cc2)CC1,-6,0,-33*,-3,3
Cc1c(C(=O)NCCSCc2ccccc2Cl)cccc1[N+](=O)[O-],-3,0,-14,2,5
CCCc1nn2c(=O)cc(COC(=O)c3cccs3)nc2s1,-5,0,6,3,7
CCN(CCCNC(=O)CCn1c(=S)[nH]c2cc3c(cc2c1=O)OCO3)c1cccc(C)c1,3,2,11,0,0
SMILES,D1 PAM,TRHR ag,D1 antag,TRHR enhancer,D1 agonist
O=C(NCc1ccccc1)c1onc(CSc2ccccc2)c1C(=O)NCC1CC1,-2,11,-51*,-8,46*
CSc1ccccc1NC(=O)CN(C)C(=O)c1ccc(-n2cccn2)cc1,-7,-1,10,-5,4
COc1ccc(-c2nc(C)c(CCNC(=O)c3ccc(F)c(F)c3)s2)cc1,-3,-1,-8,-1,1
Cc1cc2[nH]c3c(=O)n(Cc4ccccc4F)ncc3c2s1,-4,0,-72*!,-6,0
CCn1nc(C)c(CN2CCC(C(=O)Nc3cccc(-c4cccc(F)c4)c3)CC2)c1C,-4,1,-20,0,37*
CCCCn1c(=N)n(CCOc2ccccc2OC)c2ccccc21,-8,-1,-3,4,33*
Cc1ccc(S(=O)(=O)N2CCCCC2)cc1NC(=O)COC(=O)C1(C)CC1(Cl)Cl (stereo unspecified),-2,-1,-24,-3,0
CCc1cccc(C)c1NC(=O)CN1C(=O)c2ccccc2Sc2ncccc21,-1,0,6,-4,4
Cc1ccc(CN2CCNC(=O)C2CC(=O)N(C)C2CCOCC2)cc1 (stereo unspecified),-6,-2,-33*,-8,2
CC(CCc1ccccc1)NS(=O)(=O)c1ccccc1 (stereo unspecified),-3,-1,-37*,4,7
CCc1cc2c(cc3c(=O)n(CC(=O)N4CCN(c5cccc(C)c5C)CC4)nc(CC)n32)s1,-5,0,-19,6,-1
COc1cccc(C(=O)NN/C(C)=C/C(=O)C(F)(F)C(F)(F)C(F)(F)F)c1,-4,0,-19,-4,3
COCCNc1nc2c(c(=O)n(C)c(=O)n2C)n1Cc1cccc(C)c1,-9,0,-50*,-1,0
CCOc1ccc(NC(=O)CSc2ncc3c(n2)-c2ccc(Cl)cc2N(Cc2ccccc2)S3(=O)=O)cc1,0,0,22,1,5
COc1cc(/C=C(\C#N)c2nc3c(s2)CCCC3)ccc1O,6,40*,5,4,60*
Cc1ccc(CSC(Nc2ccc(F)cc2)=C(C#N)C#N)cc1,-12,2,-36*,-4,26
COCCn1c(=NC(=O)c2nc3ccccc3s2)sc2cc(S(C)(=O)=O)ccc21,-4,0,-85*,1,0
COc1ccc(NC(=O)c2cc(=O)c3ccccc3o2)cn1,-5,0,0,4,2
CCOc1ccc(-c2cc3c(=O)n(Cc4nc(-c5ccc(OC)cc5OC)oc4C)ccn3n2)cc1Cl,-1,-1,11,1,-1
COC(=O)CNC(=O)c1cccc(F)c1,-5,1,13,4,1
COc1ccc(C)cc1Nc1n[n+](-c2ccccc2)c(-c2cc(OC)c(OC)cc2Br)s1,-5,-2,5,-5,4
COCC(=O)NNS(=O)(=O)c1ccccc1[N+](=O)[O-],-6,0,7,-4,0
COc1ccc(NC(=O)c2sc3nc4c(cc3c2N)CN(Cc2ccccc2)CC4)c(OC)c1,4,0,3,2,0
